Assay outcomes deposited in PubChem BioAssay by National Center for Advancing Translational Sciences (NCATS).
An excerpt weighted towards active compounds, which were near 18% of everything screened.
TDP1 block = qHTS Assay for Inhibitors of Tyrosyl-DNA Phosphodiesterase (TDP1); Tyrosyl-DNA phosphodiesterase 1 (Homo sapiens), Q9NUW8; recombinant TDP1, AlphaScreen DNA substrate cleavage; Potency, µM (highest dose often 130 µM), inactives show at the top dose activity change, negative = inhibition, most hits filed as inhibitors; actives 0.28% (n = 350,000); AID 485290, 2010; note: potency is the fitted concentration of half-maximal effect; nearly all actives have a fitted effect of over 40% in size
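Enzyme-compound mixtures sat 15 min at room temperature, followed by a 5 min reaction with 15 nM final substrate and 10 min with AlphaScreen beads. Recombinant human Tdp1 was used at 1 nM final.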
Six1-Eya2 inh = qHTS Assay for Inhibitors of the Six1/Eya2 Interaction. Homeobox protein SIX1 (Homo sapiens) + Protein phosphatase EYA2 (Homo sapiens), …. AlphaScreen GST-Six1/His-Eya2 binding, biochemical; active compounds read low. activity change, % (test concentration not listed). actives 0.56% (n = 360,000); in the data active = activity change below about -65%; inconclusive = mostly about -30% to -63%
Target sequence (O00167 whole entry, looked up): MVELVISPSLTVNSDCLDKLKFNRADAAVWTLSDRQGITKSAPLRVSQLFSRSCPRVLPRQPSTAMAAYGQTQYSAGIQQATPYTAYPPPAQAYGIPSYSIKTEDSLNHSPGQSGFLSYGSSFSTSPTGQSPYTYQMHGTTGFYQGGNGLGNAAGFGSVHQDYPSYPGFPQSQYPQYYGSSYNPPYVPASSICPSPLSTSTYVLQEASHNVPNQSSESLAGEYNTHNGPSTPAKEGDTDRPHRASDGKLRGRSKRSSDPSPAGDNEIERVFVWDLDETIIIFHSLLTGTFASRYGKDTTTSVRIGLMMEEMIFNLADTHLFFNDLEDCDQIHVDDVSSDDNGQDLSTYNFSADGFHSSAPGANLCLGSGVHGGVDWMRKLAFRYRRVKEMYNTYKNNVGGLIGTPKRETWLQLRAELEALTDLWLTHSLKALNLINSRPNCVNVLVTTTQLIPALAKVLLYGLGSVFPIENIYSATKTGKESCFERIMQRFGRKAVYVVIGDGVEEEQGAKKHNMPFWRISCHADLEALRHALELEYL
Target sequence (Q15475 whole entry, looked up): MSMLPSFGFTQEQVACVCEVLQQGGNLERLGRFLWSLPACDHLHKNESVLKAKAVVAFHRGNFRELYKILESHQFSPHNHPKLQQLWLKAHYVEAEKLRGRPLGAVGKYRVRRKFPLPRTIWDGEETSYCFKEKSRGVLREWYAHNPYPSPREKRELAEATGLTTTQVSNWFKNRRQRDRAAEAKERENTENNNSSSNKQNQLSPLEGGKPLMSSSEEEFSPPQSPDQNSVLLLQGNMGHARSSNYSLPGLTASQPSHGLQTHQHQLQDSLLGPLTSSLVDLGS
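GST-Six1 + His-Eya2 (5X stock: 250/500 nM); Tris pH 8.0, 300 mM NaCl, 0.05% BSA, 0.02% Tween 20; GSH donor/Ni acceptor beads; 1 h 37 °C dark; AlphaScreen readout.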
TDP1 cell noCPT = qHTS for Inhibitors of human tyrosyl-DNA phosphodiesterase 1 (TDP1): qHTS in cells in absence of CPT | DT40 Tdp1-/- hTDP1 cells, no CPT, ATP luminescence, 48 h | Potency, µM (series often up to 46.2 µM), for inactives: top-dose activity change, negative = growth inhibition, actives largely listed as inhibitors | actives 15% (n = 420,000); note: potency is the fitted concentration of half-maximal effect; nearly all actives have a fitted effect of over 55% in size
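No-CPT arm: Tdp1-/-;hTDP1 DT40 cells (400/well) plus compounds, incubated ≥48 hr at 37 °C. Readout CellTiter-Glo luminescence.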
CtBP-E1A inh = qHTS Assay for Inhibitors of the CtBP/E1A Interaction; CtBP / adenovirus E1A interaction (AlphaScreen); AlphaScreen GST-E1A/His-CtBP binding, 1536-well; active compounds read low; activity change, % (no concentration beside the values); actives 0.49% (n = 340,000); AID 651724, 2012; in the data active = activity change below about -65%; inconclusive = mostly about -30% to -63%
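AlphaScreen with 125 nM GST-E1A and 125 nM His-CtBP (5X stocks) in Tris pH 8.0, 300 mM NaCl, BSA, Tween 20, TCEP. Compounds preincubated 2 h at 37 deg C, then glutathione donor/nickel acceptor beads added for 1 h at 37 deg C in dark.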
TDP1 cell CPT = qHTS for Inhibitors of human tyrosyl-DNA phosphodiesterase 1 (TDP1): qHTS in cells in presence of CPT; Potency, µM (titrated, usually from 46.2 µM), inactives show at the top dose activity change, negative = growth inhibition, hits mostly inhibitors; actives 12% (n = 420,000); chicken DT40 Tdp1-/-;hTDP1 cells + 20 nM CPT, ATP luminescence, 48 h; AID 686979, 2013; note: potency is the fitted concentration of half-maximal effect; nearly all actives have a fitted effect of over 55% in size
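Chicken DT40 Tdp1-/- cells complemented with human TDP1, 400 cells/well, exposed to compounds plus 20 nM camptothecin for at least 48 h at 37 C; viability read as ATP content by CellTiter-Glo luminescence.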
IL-1B inflam inh = qHTS for Inhibitors of Inflammasome Signaling: IL-1-beta AlphaLISA Primary Screen | THP-1 LPS/ATP IL-1B secretion, AlphaLISA, 16 h; active compounds read low | activity change, % at 57.5 µM | actives 4.7% (n = 360,000); in the data active = activity change below about -50%; inconclusive = mostly about -30% to -49%
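Secreted IL-1B measured by AlphaLISA bead assay after 16 h compound exposure of THP-1 cells; compounds (final up to 57.5 uM) added 1 h before LPS (250 ng/mL) and ATP (1.25 mM) stimulation; lower signal means less secretion.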
* marks the source's active call; other numbers are inactive results; i = inactive; ? = inconclusive; . = no result shown; [ ] = another dose, or the depositor's remark. Unless noted, calls come from the whole dose curve; as a rule, active = well fitted curve in the direction sought with a large enough effect; inconclusive = small, poorly fitted or top-dose-only effect, or another doubt; inactive = no such curve, though single readings can be large; an effect the other way counts as inactive or inconclusive. % is set by controls: 0 for no effect and ±100 for the full control effect.

SMILES	TDP1 block	Six1-Eya2 inh	TDP1 cell noCPT	CtBP-E1A inh	TDP1 cell CPT	IL-1B inflam inh
CC1CCCC(NC(=O)c2cccc(S(=O)(=O)N3CCN(c4ccccc4)CC3)c2)C1C (configuration not stated)	.	-0.3	13µM*	-1.5	18.4µM*	11.8
C(=C\c1ccccn1)/c1ccncc1	.	-6.0	-8.7%	.	-10.0%	-25.7
Cc1ccc(C)n1-c1ccc(C(=O)N2CCC(C(N)=O)CC2)cc1	-3.8%	-4.5	?	-3.3	-17.2%	?
COc1cc(NC(=O)CCc2nc3cccnc3n2Cc2cccs2)cc(OC)c1OC	3.8%	.	16.4µM*	.	16.4µM*	.
COc1ccc(CNC(=O)CSCc2cnn(-c3ccccc3)c2-n2cccc2)cc1	6.0%	-3.1	23.1µM*	-0.6	-25.5%	-22.0
O=C(CSc1nnc(CNC(=O)c2cccc(C(F)(F)F)c2)o1)NCC1CCCO1 (configuration not stated)	3.4%	-0.6	13.4%	9.0	10.0%	i
COc1ccc(C2c3c(ncn(CCCO)c3=N)Oc3ccc4ccccc4c32)cc1 (configuration not stated)	.	-9.5	14.6µM*	-10.4	20.6µM*	-96.0*
COc1ccccc1OCc1ccc(C(=O)NCCN(C)C)o1	5.3%	0.5	13.3%	11.2	5.5%	27.8
CC(=O)Nc1cc(-c2cccc(C(=O)N(C)C)c2)cn2c(-c3ccc(F)cc3)cnc12	.	-1.6	?	-5.2	?	.
COc1ccc(OC)c(NC2=NC3(CCCC3)N=C(N)N2)c1	9.1%	-68.3*	-11.9%	?	-21.2%	16.5
CCC(C)n1c(OC)nc2c1c(=O)n(C)c(=O)n2C (configuration not stated)	0.0%	-0.8	?	1.5	23.1µM*	12.5
CCOC(=O)c1oc2ccccc2c1CN1CCN(C(=O)c2ccccc2)CC1	-5.3%	3.4	?	-11.5	?	?
COc1ccc(NC(=O)CSc2nc(=O)n(CCN3CCOCC3)c3c2CCC3)c(OC)c1	1.7%	-9.2	-10.5%	2.3	-2.5%	9.3
Cc1nn(-c2ccccn2)c2c1-c1nc(N)ncc1CC2	6.6%	-1.2	?	-3.2	?	-0.5
CCOC(=O)c1cnc2c(C)cccc2c1Nc1ccc(OC(C)C)cc1	.	.	23.1µM*	.	?	.
Cc1cc(=O)oc(C)c1C(=O)N[C@@H](Cc1ccccc1)C(=O)O	.	14.7	-28.0%	.	1.4%	11.3
C/C(=N\NC(=O)c1ccccc1F)c1cccc(NC(=O)c2ccc(C)cc2)c1	2.3%[56.1 µM]	-24.0	16.4µM*	1.1	?	-4.3
COC(=O)c1c(NC(=O)CSc2ncnc3[nH]ncc23)sc2c1CCC2	6.9%	-2.6	?	-18.5	?	15.4
COc1cc(NC(C)=O)c2ncccc2c1Br	.	1.0	?	-3.1	-16.6%	-25.1
CCc1nc2ccc(C(=O)NCCN3CCOCC3)cn2c1N(CC)CCOC	.	0.1	?	2.4	?	50.0
Cc1[nH]nc2c1C1(CCN(C(=O)OCc3ccccc3)CC1)C(C#N)=C(N)O2	9.3%	6.5	-5.6%	1.9	-4.1%	?
Cc1nc(SCC(=O)Nc2ccc(S(=O)(=O)N3CCOCC3)cc2)c2c(C)c(C)sc2n1	2.1%	-22.9	?	4.9	25.9µM*	?
COc1ccc(C2=NOC(C(=O)NCc3ccc(F)cc3)C2)cc1OC (configuration not stated)	2.3%	-1.3	5.8µM*	7.6	5.8µM*	56.2
CC(C)(C)NC(=O)NC(=O)CN1C(=O)NC(c2ccccc2)(c2ccccc2)C1=O	0.2%	-2.2	25.9µM*	1.8	?	?
COc1cccc(-n2c(-c3ccc(C)cc3)cc3c2CC(C)(C)CC3=O)c1	13.9%	.	?	.	?	.
SMILES	TDP1 block	Six1-Eya2 inh	TDP1 cell noCPT	CtBP-E1A inh	TDP1 cell CPT	IL-1B inflam inh
O=C(CN1C(=O)/C(=C/c2ccc(F)cc2)SC1=S)N1CCN(CCc2ccccn2)CC1	8.3%	-7.9	2.31µM*	-18.7	6.51µM*	-6.5
O=C(Nc1cccc(-n2cccn2)c1)C1CCCN(Cc2ccc(C#CCCO)cc2)C1 (configuration not stated)	4.9%	-6.0	20.6µM*	-5.9	?	i
COc1ccc(-c2csc(N3CCN(C(=O)c4ccco4)CC3)n2)cc1	4.9%	-26.0	?	-13.4	?	?
CCC(=Nc1ccccc1OC)C1=C(O)CC(c2ccccc2)CC1=O (configuration not stated)	-2.7%	7.7	5.8µM*	0.7	6.51µM*	7.8
COc1cccc(CN2CC(C(=O)NCc3ccc(C)c(F)c3)CCC2=O)c1 (configuration not stated)	0.5%	9.7	-11.5%	-3.5	-7.0%	i
CN1CCN(Cc2cc(=O)oc3cc4c(cc23)CCC4)CC1	4.9%	-0.1	-0.3%	4.4	?	-0.7
Cc1cc2c(cc1S(=O)(=O)N(C)C1CCCCC1)OCC(=O)N2	.	-4.2	23.1µM*	-13.4	?	36.3
Cc1ccc(S(=O)(=O)Nc2cc(C)on2)cc1	-4.8%	10.0	5.7%	-3.7	23.5%	10.3
Cc1ccc(S(=O)(=O)N2CCC(=O)N([C@H](COCc3cccc(C(F)(F)F)c3)C(C)C)CC2)cc1	.	1.5	16.4µM*	4.4	?	23.9
C#CCOCCOCCOCCNc1nc(N2CCN(C(=O)CCCCCCCCCCNC(=O)Cn3cc(C[C@@H](C)O)nn3)CC2)nc(N2CCN(C(=O)CCCCCCCCCCNC(=O)[C@@H]([C@H](C)CC)n3cc(CCCCCN)nn3)CC2)n1	10.7%	-6.1	5.8µM*	-6.5	13µM*	-105.1*
O=C(O)C1=CCCc2ccc(F)cc21	.	8.1	-12.9%	6.8	16.8%	25.5
Cc1cccc(C)c1NC(=O)c1ccc(-c2cc(F)ccc2F)o1	.	-13.3	16.4µM*	-8.8	18.4µM*	-4.3
CCN(CC)CCC(=O)N1c2ccccc2CCc2ccc(NC(=O)OC)cc21	.	-9.0	-6.8%	9.1	-21.1%	-62.5*
